# Shn3 inh set2 = reduction of Shn3 3'UTR firefly luciferase signal, primary screen, Schnurri-3 inhibitor project, cell-based, Clone20 osteoblasts, set 2. Clone20 osteoblast Shn3 3'UTR firefly luciferase, 24 h. inhibition, % at 12.5 µM. 360,000 compounds, 0.52% hits. AID 588674, 2011;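 active = mean inhibition of at least 75% with every replicate also reaching 75%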;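 also: 0% = median of neutral control wells and 100% = pilot-screen positive control compound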
# Peg3 promoter = Peg3 promoter-driven luciferase inhibitors, primary screen, cell-based, HeLa, luciferase luminescence; HeLa PEG-Prom luciferase reporter, overnight; inhibition, % at 20 µM; 360,000 compounds, 1.7% hits; AID 588405, 2011;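 active = inhibition of at least 50% at 20 µM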
# TWEAK Fn14 block = inhibitors of TWEAK-Fn14 signaling, primary screen, luciferase reporter cells, uHTS; 360,000 compounds, 2% hits; TWEAK-stimulated Fn14 reporter cells, luciferase luminescence, 8 h; inhibition, % at 10 µM; in the data active = inhibition above about 50%
# EBV LMP1 NFkB = EBV LMP1-driven NF-kappaB luciferase reporter inhibitors, primary screen, cell-based, luminescence, single point; LMP1-induced NF-kappaB luciferase reporter cells; inhibition, % at 12.5 µM; 350,000 compounds, 0.69% hits; in the data active = inhibition above about 41%;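 also: 0% = neutral control wells and 100% = reference inhibitor control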
# TROY NFkB inh = inhibitors of TROY-driven NF-kB signaling, primary screen, Q293 LMP1-TROYcd cells, NF-kB luciferase, uHTS. AID 1347056, 2019. 360,000 compounds, 0.98% hits. Q293 LMP1-TROYcd NF-kB luciferase reporter, 4 h. inhibition, % at 10 µM;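 active = compounds whose plate-normalised and pattern-corrected inhibition of the luciferase reporter signal at the single screening dose is 50% or more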
# TRPM1 prom inh = inhibitors of MITF-dependent TRPM1 promoter reporter, primary screen, cell-based, SK-MEL-5, single point, luciferase. SK-MEL-5 TRPM1 promoter luciferase, 24 h. inhibition, % at 12.5 µM. 330,000 compounds, 0.83% hits;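 active = mean inhibition across replicates of 60% or more, whatever share of single replicates reaches that level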
# Starred values were filed as active, the others as inactive; ? = inconclusive; nt = not tested or not shown. Sampled rows, rich in hits. Any-hit rate of the full collection: about 4.1%.
SMILES,Shn3 inh set2,Peg3 promoter,TWEAK Fn14 block,EBV LMP1 NFkB,TROY NFkB inh,TRPM1 prom inh
COc1ccccc1NS(=O)(=O)c1cccc(C(=O)N/N=C/c2ccc3c(c2)OCCO3)c1,69,-42,-6,5,-31,-5
Cc1ccc2nc(C)c3c(c2c1)OC(C(C)(Cl)Br)C3 (centres undefined),50,-3,12,17,15,-1
COCCSc1nnc(NS(=O)(=O)c2ccccc2)s1,1,1,12,-9,-1,-7
FC(F)(F)c1cc(C(F)(F)F)c2ccc(N3CCN(c4ccc(Cl)cc4)CC3)nc2n1,-1,13,-12,7,-5,-10
O=C(CCc1ccccc1)NCc1ccc2c(c1)OCO2,-15,-6,-4,-3,-16,-10
O=C(Nc1ccc(NC(=O)c2cc3ccccc3o2)cc1)c1ccco1,0,63*,-6,1,-27,-6
O=C1c2ccccc2C(=O)c2cc(N3CCCCC3)ccc21,42,13,101*,45*,83*,44
CCOc1ccc(C(C)=O)cc1COc1cccnc1[N+](=O)[O-],1,19,39,51*,60*,17
Cc1c(N=C2C=CC(=O)c3ccccc32)c(=O)n(-c2ccccc2)n1C,-12,47,32,-12,23,71*
C/C(=N\NC(=O)c1ccc(Cl)cc1)c1cccs1,-21,-65,41,18,-49,-40
COc1ccc(CNC(=O)Nc2nc(C(N)Cc3ccc(Cl)cc3)cs2)cc1 (centres undefined),16,96*,5,nt,10,nt
Cc1ccc(-n2nc3c(N4CCC(C(=O)N5CCCCCC5)CC4)nnc(C)c3c2C)cc1,14,30,-28,-13,22,-9
COc1ccc(-n2ncc3c(SCC(=O)N4CCN(c5ccccc5OC)CC4)ncnc32)cc1,19,-2,55*,-2,6,15
CCC(=O)OCCNc1cc(Sc2nccn2C)c2nonc2c1[N+](=O)[O-],89*,105*,37,26,44,92*
O=C(CCN1C(=O)c2ccccc2C1=O)Nc1ccc(-c2nc3ccccc3o2)cc1,-9,-168,-25,5,-21,-21
CCCCc1nnc(NC(=O)CC(=O)Nc2ccccc2C(=O)O)s1,0,33,39,5,nt,2
Cc1cc([N+](=O)[O-])nn1Cc1ccc(C(=O)N/N=C/c2ccc(N(C)C)cc2)cc1,8,2,-4,-4,23,1
N=C1SCC(=O)N1c1ncc(Cc2cccc(Cl)c2)s1,-42,21,102*,-5,67*,0
COc1cc(-c2cc(NC=O)c3ncc(-c4cccc(C(F)(F)F)c4)n3c2)cc(OC)c1OC,28,52*,-5,nt,2,nt
COC(=O)C1=C(C(=O)OC)[C@@H]2N(C)c3ccccc3[C@@]23C[C@@H](C(=O)OC)N(C(=O)c2ccc(Br)cc2)C3=N1,56,82*,48,11,20,11
CC1CCCC=CC2CC(OC(=O)CN(C)C)CC2C(O)C=CC(=O)O1 (centres undefined),63,55*,41,-91,-10,76*
Oc1ccc(N=Nc2ccc3c(c2)OCCO3)c2ncccc12,95*,-34,82*,-6,60*,73*
Cc1cccc(/C=C2\CCC(=C3SCCCS3)C2=O)c1,52,16,75*,48*,nt,33
CCC1(C)Cc2ccccc2-c2nc(SCC(N)=O)[nH]c(=O)c21 (centres undefined),-11,13,12,-9,53*,-4
O=C(NCc1cccc(Cl)c1)c1cc(COc2ccc3ncccc3c2)on1,?,0,61*,8,53*,16
SMILES,Shn3 inh set2,Peg3 promoter,TWEAK Fn14 block,EBV LMP1 NFkB,TROY NFkB inh,TRPM1 prom inh
O=C(Nc1c2c(nn1-c1ccc(F)cc1)CS(=O)C2)c1ccc(Br)o1 (centres undefined),-6,13,-12,-3,-11,5
CS(=O)(=O)Nc1ccccc1C(=O)NCC1(N2CCCCC2)CCCCC1,4,7,3,47*,7,5
Cc1cc(C)nc(Nc2nc(-c3ccccc3)cs2)n1,-27,-159,63*,-54,39,0
CCOc1ccc(CN(C)CC(=O)Nc2ccccc2C(=O)NC2CC2)cc1,1,5,-2,5,-11,-10
CN(Cc1cc(=O)[nH]c2ccccc12)C(=O)c1ccccc1,-18,-20,-10,-3,-28,0
C=CCn1c2ccccc2c(=O)c2cc(C#CC[C@@H](C)O)ccc21,-100,-277,-132,-25,-122,-89
Cc1cc(C)c(C)c(OCCn2ccnc2)c1,-5,20,111*,0,20,9
CCOC(=O)Cc1nnc2c(Nc3ccc(Cl)cc3)nc3nonc3n12,-5,49,36,11,52*,0
COc1ccc(-c2csc(NC(=O)c3c(C)noc3C)n2)cc1F,-19,-35,20,15,77*,-23
COc1ccc(Br)cc1C1CC(=O)C(C)C(c2cc(Br)ccc2OC)N1 (centres undefined),25,24,-16,-10,-14,7
CCOc1cc(C=C(C(=O)OC)C(=O)OC)ccc1OCc1ccc([N+](=O)[O-])cc1,96*,107*,83*,10,52*,58
NS(=O)(=O)c1ccc(N/N=C/c2cn(-c3ccccc3)nc2-c2ccccc2)c([N+](=O)[O-])c1,nt,38,-21,-17,32,77*
COc1ccc(-c2cc(=O)oc3c(C)c(O)ccc23)cc1,-5,40,72*,-5,61*,-9
CCCCCC1C(=O)CCC1CC(=O)OC (centres undefined),7,2,-26,0,-18,-2
O=C(C=Cc1cccc(Cl)c1)c1ccccc1,-21,102*,45,2,-34,-13
Cc1ccc2nc(-c3cccc(N)c3)[nH]c2c1,2,-68,61*,20,12,14
CC(C)n1c(=O)c2ccccc2n1CC(=O)N1CCOCC1,nt,nt,-1,nt,-8,nt
COc1cc(/C=N/N2C(C)CCCC2C)cc(Br)c1O (centres undefined),10,-2,-21,3,-7,0
Cc1cc(C(=O)COC(=O)C2COc3ccccc3O2)c(C)n1CC1CCCO1 (centres undefined),-5,12,15,-8,-14,7
CCCN(CCC)C(=O)c1oc2ccccc2c1NC(=O)Cc1cccc(OC)c1,7,22,3,-1,8,9
CCOC(=O)c1cc(-c2ccccc2)nn1Cc1cc(C)no1,-40,-223,-22,-16,-46,-86

# Screens (PubChem BioAssay)
